An excerpt weighted towards active compounds, which were near 3.6% of everything screened.
BoNT-F LC inh = inhibitors of Botulinum neurotoxin F light chain protease. Multiplex microsphere protease cleavage assay, flow cytometry. inhibition, % at 10 µM. actives 0.22% (n = 360,000). AID 588497; in the data active = inhibition above about 35%, passing the limit was not always enough; inconclusive = no clear call, values can overlap the other calls; note: plate controls were buffer without enzyme for full effect and enzyme alone for no effect
Anthrax LF prot = blocks Bacillus anthracis lethal factor protease; actives 0.12% (n = 360,000); multiplex microsphere protease cleavage assay, LF; P15917; inhibition, % at 10 µM; note: plate controls were buffer without enzyme for full effect and enzyme alone for no effect
Target sequence (P15917 whole entry, looked up): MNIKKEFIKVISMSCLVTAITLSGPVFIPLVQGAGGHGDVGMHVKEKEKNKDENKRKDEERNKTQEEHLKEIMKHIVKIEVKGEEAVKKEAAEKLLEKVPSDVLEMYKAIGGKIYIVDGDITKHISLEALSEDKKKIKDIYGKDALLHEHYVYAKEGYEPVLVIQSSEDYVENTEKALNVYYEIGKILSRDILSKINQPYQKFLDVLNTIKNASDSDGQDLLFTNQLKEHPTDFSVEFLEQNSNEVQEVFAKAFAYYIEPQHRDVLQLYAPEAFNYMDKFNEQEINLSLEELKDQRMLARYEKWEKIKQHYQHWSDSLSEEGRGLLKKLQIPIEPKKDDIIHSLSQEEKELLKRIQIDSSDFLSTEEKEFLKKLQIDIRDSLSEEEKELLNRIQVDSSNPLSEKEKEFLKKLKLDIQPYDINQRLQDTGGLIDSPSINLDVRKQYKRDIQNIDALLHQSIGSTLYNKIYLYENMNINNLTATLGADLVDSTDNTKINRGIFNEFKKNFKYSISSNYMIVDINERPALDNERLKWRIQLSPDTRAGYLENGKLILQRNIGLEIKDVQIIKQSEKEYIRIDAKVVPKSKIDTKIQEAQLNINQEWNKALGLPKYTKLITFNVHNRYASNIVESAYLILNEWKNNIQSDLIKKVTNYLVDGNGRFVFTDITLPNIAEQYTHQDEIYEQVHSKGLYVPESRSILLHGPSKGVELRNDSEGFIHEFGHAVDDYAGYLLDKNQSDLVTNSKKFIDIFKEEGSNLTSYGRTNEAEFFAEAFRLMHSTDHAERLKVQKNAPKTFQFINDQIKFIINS
BoNT A protease = blocks Botulinum neurotoxin A light chain protease; multiplex microsphere protease substrate cleavage, flow cytometry; actives 0.17% (n = 360,000); inhibition, % at 10 µM; AID 588499; note: plate controls were buffer without enzyme for full effect and enzyme alone for no effect
3CLpro inhibitor = SARS-CoV 3CLpro protease inhibition; P0C6X7; actives 0.14% (n = 290,000); inhibition, % at 6 µM; recombinant SARS-CoV 3CLpro, quenched FRET peptide cleavage; in the data active = inhibition above about 12%
BJeLR lethal = kills HRASV12-expressing BJeLR cells; BJeLR (HRASV12) viability, CellTiter-Glo ATP luminescence, 48 h; inhibition, % (no concentration beside the values); actives 0.17% (n = 300,000); in the data active = inhibition above about 50%; inconclusive = no clear call, values can overlap the other calls
Bead autofluor = counter-screen for toxin protease inhibitors: compound fluorescence; actives 3.1% (n = 360,000); compound autofluorescence counterscreen, microsphere flow cytometry; hits give high values; fluorescence intensity (concentration not given with the values); in the data active = fluorescence intensity above about 16000; inconclusive = no clear call, values can overlap the other calls
Active calls of the source: *; ? = inconclusive; . = not tested or not shown. Cut-off read from the data, not from the text of the source, unless noted: active = inhibition above about 30%; inconclusive = no clear call, values can overlap the other calls; inactive = below that.

SMILES	BoNT-F LC inh	Anthrax LF prot	BoNT A protease	3CLpro inhibitor	BJeLR lethal	Bead autofluor
CCCn1c(=O)c2ccccc2n2c(SCc3c(C(=O)OCC)oc4ccccc34)nnc12	-1.1	-0.2	0.7	-9.4	3.8	10290
O=C(c1cc(-c2ccc(Cl)c(Cl)c2)on1)N1CCN(c2ccccc2)CC1	-4.5	-3.8	-5.3	-6.7	-19.5	21958*
Cn1c(SCc2ccc([N+](=O)[O-])cc2)nnc1-c1ccncc1	-7.4	2.0	-3.1	0.4	0.3	3665
Cc1cc(=O)[nH]c(SCc2nc3ncccn3c2Br)n1	-4.0	-1.2	-2.2	4.3	0.0	24282*
CCCN(C(=O)Cc1csc(-c2ccccc2)n1)C1CCS(=O)(=O)C1 (configuration not stated)	2.5	-2.2	-1.4	.	.	7856
CCOc1ccccc1/C=C/c1onc(C)c1S(=O)(=O)N1CCC(C(=O)NC(C)(C)C)CC1	-4.5	-1.6	-2.3	3.7	7.4	4621
CS(=O)(=O)N(Cc1ccc(Cl)cc1)c1ccc(C(=O)Nc2cccnc2)cc1	5.7	5.8	0.2	5.8	4.4	10050
Cc1nc(-c2c(C(F)(F)F)noc2-c2ccc(O)cc2O)cs1	-8.6	-1.5	?	3.9	1.9	17928*
COCCNC(=O)Cn1nc(-c2ccccc2F)ccc1=O	-24.2	-4.0	-2.5	-8.1	-0.6	3560
Cc1ccc(N2C(=O)c3cccc4c(N5CCN(C)CC5)ccc(c34)C2=O)c2cccnc12	.	.	.	-1.2	1.3	.
Cc1[nH]c2ccccc2c1C1(O)C(=O)N(C(C)C)c2ccccc21 (configuration not stated)	-7.2	-1.3	-1.4	5.3	-1.2	23898*
COc1cc(NC(=O)c2cc(-c3cccnc3)nc3ccc(Br)cc23)cc(OC)c1	-3.4	-5.5	1.5	0.6	-0.5	4404
CC(Oc1ccc(Cl)cc1Cl)C(=O)NNC(=O)c1ccncc1 (configuration not stated)	1.6	0.5	1.3	.	5.8	5528
CCOC(=O)CSc1nc(N)c(C#N)c(CC(C)C)c1C#N	0.8	-1.5	?	5.6	-4.3	21729*
COc1ccc(NC(=O)c2csc3c2CCCC3)cc1	-3.1	-1.7	-1.2	0.1	-6.7	23873*
Cc1c(/C=N/NC(=O)C(C)(C)Oc2ccc(Cl)cc2)cnn1C	-10.6	0.0	-0.7	1.1	-6.3	11508
O=C(CNC(=O)c1cccc(Br)c1)NCCc1nc2ccccc2[nH]1	-23.2	-3.9	-2.4	7.0	-10.7	13512
O=C(CSc1nnc(-c2ccccc2)n1-c1ccccc1)N1c2ccccc2Sc2ccccc21	4.9	-4.1	3.0	0.2	6.0	21718*
Cc1ccc2nc(-c3cccc(NC(=O)c4ccc5c(c4)OCCO5)c3)oc2c1	-4.0	-5.0	?	4.0	6.2	21708*
Cn1c(=O)c2c(nc(Br)n2CC(=O)C23CC4CC(CC(C4)C2)C3)n(C)c1=O	-1.4	-2.2	0.3	-1.9	3.0	16360*
O=C(c1cccs1)N1CCN(CCCc2ccccc2)CC1	-3.8	-1.8	-2.4	-6.8	2.0	21596*
Cc1ccc2oc(C(=O)NCC3CCOCC3)c(C)c2c1	6.7	-0.2	2.5	-1.6	-8.4	5909
CC(C(=O)N1CCOCC1)c1ccccc1 (configuration not stated)	-2.9	-1.2	-0.5	.	.	3035
COc1ccc(NC(=O)c2cccnc2Nc2ccccc2)cc1	-11.4	-0.2	-8.4	-8.7	-3.5	23086*
CCCNC(=O)c1ccccc1C(=O)NCCC	32.9	3.6	1.6	2.0	2.3	4155
SMILES	BoNT-F LC inh	Anthrax LF prot	BoNT A protease	3CLpro inhibitor	BJeLR lethal	Bead autofluor
Cc1cc(=O)n2c(ccc3ccccc32)c1C#N	-1.9	-2.2	0.6	-8.6	-17.5	2948
COc1ccccc1-n1nnnc1SCC(=O)Nc1ccccn1	5.1	-9.6	4.4	2.9	-6.7	19311*
CC12CCC(C(=O)NCc3ccccc3)(OC1=O)C2(C)C (configuration not stated)	-2.3	-0.9	-0.2	1.8	0.6	2359
Cc1ccc(NS(=O)(=O)c2ccc(N3C(=O)CCC3=O)cc2)cc1	9.8	-18.2	7.0	-2.4	-9.3	18928*
CCC(=O)c1ccccc1OCCCN1CCC(Cc2ccccc2)CC1	?	1.9	-0.3	-7.1	21.3	3374
COCC(=O)Nc1sc2c(c1C(=O)OC)C(C(=O)OC)CC2 (configuration not stated)	-4.7	-1.9	-0.6	-3.9	7.7	20588*
CCCCNC(=O)N(O)C1N(/N=C/c2ccccc2OC)C(=S)SC1(C)C (configuration not stated)	61.7*	-7.4	-0.7	-4.1	-0.7	3477
